Only some compounds are listed: those with a hit (about 2.3% of all), similar ones and a draw of the others.
TRPV1 potentiator: enhances activation of the human vanilloid receptor TRPV1. Q8NER1. TRPV1-expressing cells, Fluo-8 calcium influx, capsaicin EC20 potentiation. 320,000 compounds, 0.02% hits. AID 540277. potentiation, % at 8.33 µM; in the data active means potentiation above about 80%; inconclusive means between about 30% and that limit
Target sequence (Q8NER1 whole entry, looked up): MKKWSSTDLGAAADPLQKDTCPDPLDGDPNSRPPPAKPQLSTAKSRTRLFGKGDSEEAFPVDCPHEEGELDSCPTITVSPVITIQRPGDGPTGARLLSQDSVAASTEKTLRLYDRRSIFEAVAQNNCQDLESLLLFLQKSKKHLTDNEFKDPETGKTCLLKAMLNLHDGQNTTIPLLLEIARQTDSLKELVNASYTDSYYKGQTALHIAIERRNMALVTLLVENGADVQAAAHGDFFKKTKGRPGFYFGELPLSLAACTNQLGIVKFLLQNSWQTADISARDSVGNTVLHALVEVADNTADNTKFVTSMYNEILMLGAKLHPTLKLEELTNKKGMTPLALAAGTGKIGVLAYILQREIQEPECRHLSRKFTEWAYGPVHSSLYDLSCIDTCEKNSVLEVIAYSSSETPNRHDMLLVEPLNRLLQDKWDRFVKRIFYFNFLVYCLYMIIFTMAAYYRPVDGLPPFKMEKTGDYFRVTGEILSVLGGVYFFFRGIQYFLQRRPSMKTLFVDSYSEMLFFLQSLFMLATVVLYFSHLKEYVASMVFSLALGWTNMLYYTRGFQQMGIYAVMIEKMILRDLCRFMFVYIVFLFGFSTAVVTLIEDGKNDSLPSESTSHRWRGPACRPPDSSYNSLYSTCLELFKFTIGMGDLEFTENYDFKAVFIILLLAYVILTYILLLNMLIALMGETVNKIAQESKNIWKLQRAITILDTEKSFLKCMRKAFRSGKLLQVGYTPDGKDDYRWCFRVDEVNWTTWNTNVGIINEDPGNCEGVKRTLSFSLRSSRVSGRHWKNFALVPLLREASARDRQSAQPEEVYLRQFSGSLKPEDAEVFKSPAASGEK
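Cells expressing TRPV1 were dye-loaded with Fluo-8 and read kinetically: 10 s baseline, 3 min after compound (agonist portion), then 2 min after EC20 capsaicin (allosteric enhancer portion). Calcium-bound dye fluorescence at 480/520 nm.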
Giardia killer: Giardia lamblia killing | activity change, % at 7.66 µM, hits read low | 340,000 compounds, 0.15% hits | Giardia lamblia trophozoite viability; in the data active means activity change below about -80%; inconclusive means between about -30% and that limit;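 further: parasites exposed to compound for two days anaerobically before the ATP read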
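Giardia trophozoites, 100 cells per well, were exposed to compounds for 48 hrs at 37 deg C under anaerobic conditions; viability was then read as ATP content by bioluminescence after 15-30 min at room temperature.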
ELG1 repair inh: blocks ELG1-dependent DNA repair in HEK293T cells | HEK293T ELG1-luciferase reporter, luminescence, 16 h; DNA damage induced by 5-fluorouridine | Potency, µM (highest dose often 46.1 µM), actives largely listed as inhibitors | 330,000 compounds, 2.3% hits | AID 504467; further: nearly all actives have a fitted effect of over 55% in size
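Quantitative HTS, concentration-response format. 2,000 cells/well co-treated with 5-fluorouridine and compound, 16 hr in 5% CO2 at 37 °C; ONE-Glo luminescence read after 30 min.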
TRPV1 ag: agonists of human vanilloid receptor 1 (TRPV1). Q8NER1. activation, % at 8.33 µM. TRPV1-expressing cells, Fluo-8 calcium influx, agonist mode. 320,000 compounds, 0.19% hits. AID 540275; in the data active means activation above about 80%; inconclusive means between about 30% and that limit
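Fluo-8 calcium influx in TRPV1-expressing cells, kinetic read (ex 480/em 520 nm). Compound added and read 3 min for agonist activity, followed by capsaicin at EC20 final and 2 min further read for enhancement.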
FUS suppressor: suppressors of FUS proteinopathy in yeast | S. cerevisiae FUS-expressing, growth rescue, OD600, 24 h | AID 1347120 | 390,000 compounds, 0.24% hits | Potency, µM (top dose mostly 76.6 µM), most hits filed as activators; further: nearly all actives have a fitted effect of over 55% in size
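Galactose (2%) drives FUS expression in yeast precultured in raffinose; seeding density OD 0.005. Test compounds incubated 24hr at 30C and 99% humidity before absorbance at 600 nm was measured.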
Large screens that a line does not name were inactive. Unless noted, the call rests on the fitted dose curve; in most records, active means well fitted curve in the direction sought with a large enough effect; inconclusive means small, poorly fitted or top-dose-only effect, or another doubt; inactive means no such curve, though single readings can be large; an effect the other way counts as inactive or inconclusive.

CCOC(=O)c1c(N)n(Cc2ccc(OC)cc2)c2nc3ccccc3nc12	ELG1 repair inh inconclusive (no result: Giardia killer, FUS suppressor)
COCCOC(=O)c1c(N)n(Cc2ccc(OC)cc2)c2nc3ccccc3nc12	ELG1 repair inh 15µM
COc1ccc(-c2nnc3sc(C4CCCCC4)nn23)cc1OC	ELG1 repair inh 18µM
CC[C@@]1(C(=O)OC)N[C@H](CN(C)C(=O)Nc2ccc(OC)cc2)[C@@H]2C(=O)N(Cc3ccccc3)C(=O)[C@@H]21	ELG1 repair inh inconclusive (no result: TRPV1 potentiator, TRPV1 ag)
C=C(C=O)C[C@@H]1C[C@H](O)C2OC3C[C@]4(C)OC5/C=C\CC6OC7C(CC=CCC6OC5CCCC4OC3CC2O1)OC1CC2OC3CC(=O)OC3C[C@@H](C)C[C@@]2(C)OC1C[C@@H]7C (some centres not stated)	TRPV1 potentiator inconclusive, ELG1 repair inh 4.1µM
C=CCSc1nnc(NC(=O)c2ccc(Cl)nc2)s1	ELG1 repair inh inconclusive
CN(Cc1ccccc1)C(=O)c1ccc(NC(=O)C2CCN(C(=O)OC(C)(C)C)CC2)cc1	ELG1 repair inh 10µM (no result: TRPV1 potentiator, TRPV1 ag)
O=C(c1ccc(N2CCN(CCO)CC2)nc1)N1CCOCC1	ELG1 repair inh inconclusive
CC1(C)C(C(=O)N2CCN(c3ccc(Cl)cc3)CC2)C1(C)C	ELG1 repair inh inconclusive, TRPV1 ag inconclusive
Cc1ccc(S(=O)(=O)N(C)C/N=C(\N)N[N+](=O)[O-])cc1	none
CNC(=O)Oc1cccc(-c2cn3cc(Cl)ccc3n2)c1	Giardia killer inconclusive, ELG1 repair inh inconclusive, TRPV1 ag inconclusive
O=C1C(=O)c2ccccc2-c2ccccc21	Giardia killer inconclusive, ELG1 repair inh 7.3µM
CCOC(=O)c1ccc(NC(=O)c2cccn(Cc3ccc(C)cc3)c2=O)cc1	none (no result: TRPV1 potentiator, Giardia killer, ELG1 repair inh, TRPV1 ag)
O=C1OC(=O)C2C3CCC(O3)C12 (configuration not stated)	ELG1 repair inh inconclusive (no result: Giardia killer, FUS suppressor)
CC(=O)c1ccc2c(c1)C1C(Cl)C(Sc3ccccc3[N+](=O)[O-])CC1C(c1ccccc1)N2 (configuration not stated)	ELG1 repair inh inconclusive, FUS suppressor 40µM
COc1ccc(-n2c(/C=C/c3ccc(O)c(O)c3)nc3ccccc3c2=O)cc1	ELG1 repair inh 18µM
CN(C)c1ccc(/C=C/C=C2/C(=O)NC(=O)N(c3ccccc3)C2=O)cc1	ELG1 repair inh inconclusive, FUS suppressor 5.6µM
CCC(=O)N1N=C(c2c(O)n(C)c(=O)n(C)c2=O)CC1c1ccccc1 (configuration not stated)	ELG1 repair inh inconclusive
CCOc1cc(/C=N/NC(=O)c2cccs2)ccc1OC(=O)N1CCOCC1	ELG1 repair inh inconclusive
CCOP(=O)(OCC)c1nc(-c2ccc(F)cc2)oc1NCc1ccccc1	ELG1 repair inh inconclusive, TRPV1 ag inconclusive
Cn1c(O)c(C=Nc2ccccc2-c2ccccc2)c(=O)n(C)c1=O	none
Cc1ccc(C=C2C(Cl)=C(Cl)C(Cl)=C2Cl)cc1	ELG1 repair inh inconclusive
O=C(COC(=O)Cc1ccccc1)Nc1cc(S(=O)(=O)N2CCCCC2)ccc1Cl	none
COCCNC(=O)c1c(N)n(CCC(C)C)c2nc3ccccc3nc12	ELG1 repair inh 5.8µM (no result: FUS suppressor)
NS(=O)(=O)c1ccc(CCNC(=O)c2ccc(Cl)c(S(=O)(=O)N3CCCCC3)c2)cc1	ELG1 repair inh 16µM (no result: TRPV1 potentiator, TRPV1 ag)
CCn1c(C)[n+](CC(O)COCC2CC=CCC2)c2ccccc21 (configuration not stated)	ELG1 repair inh inconclusive
CCOC(=O)C1=Nc2ccccc2/C1=C\c1c(O)n(C)c(=O)n(C)c1=O	ELG1 repair inh 21µM
COC(=O)C1CN(C#N)N(c2ccc(Cl)cc2)C12c1ccccc1-c1ccccc12 (configuration not stated)	ELG1 repair inh 5.8µM
CC(=O)c1ccc2c(c1)C1C(Cl)C(Sc3ccccc3[N+](=O)[O-])CC1C(c1ccccc1[N+](=O)[O-])N2 (configuration not stated)	ELG1 repair inh 4.1µM
CCOC(=O)C(=CNc1ccc(C(O)(C(=O)OCC)C(F)(F)F)cc1C)C(=O)OCC (configuration not stated)	ELG1 repair inh 18µM (no result: FUS suppressor)
Cc1nc2cc(C(F)(F)F)ccc2n1C1CCN(Cc2nnnn2Cc2ccc3c(c2)OCO3)CC1	ELG1 repair inh 6.5µM, FUS suppressor inconclusive
CC1(C)CC2CC(C)(CN2S(=O)(=O)c2cccc(C(=O)OCC(=O)NC(N)=O)c2)C1 (configuration not stated)	ELG1 repair inh inconclusive
CNc1ccc2oc(C[C@H]3O[C@@]4(CC[C@H]3C)O[C@H]([C@H](C)C(=O)c3ccc[nH]3)[C@H](C)C[C@H]4C)nc2c1C(=O)O	ELG1 repair inh 5.8µM, TRPV1 ag inconclusive
CN1CCN(c2ccc(N)cc2Cl)CC1	TRPV1 potentiator 85
Cc1c(C(=O)N2CCC3(CC2)OCCO3)sc2ncnc(N3CCN(c4ccccn4)CC3)c12	ELG1 repair inh 3.7µM
COc1ccc(S(=O)(=O)Nc2cc([N+](=O)[O-])ccc2OC)cc1	ELG1 repair inh inconclusive
COc1ccc(NC(c2ccccc2)P(=O)(Oc2ccccc2)Oc2ccccc2)cc1 (configuration not stated)	ELG1 repair inh inconclusive
O=C(N/N=C/c1c(O)n(Cc2ccc(F)cc2)c(=O)[nH]c1=O)c1ccccc1	none (no result: TRPV1 potentiator, TRPV1 ag)
O=C(Cn1ncc2c3ccccc3n(Cc3ccc(F)cc3)c2c1=O)N1CCC2(CC1)OCCO2	ELG1 repair inh 21µM
C[C@@H]1O[C@@H](O[C@H]2C[C@@H](O)[C@]3(CO)[C@@H]4C(CC[C@]3(O)C2)[C@@]2(O)CC[C@H](C3COC(=O)C3)[C@@]2(C)C[C@H]4O)[C@H](O)[C@H](O)[C@H]1O (some centres not stated)	ELG1 repair inh 1.8µM
COc1ccc(C2SCC(=O)Nc3c2c(=O)[nH]n3C2CCCCCC2)cc1OC (configuration not stated)	ELG1 repair inh inconclusive
Cc1ccc(/C=C/C(=O)C2C(=O)c3ccccc3C2=O)cc1	Giardia killer -86, ELG1 repair inh inconclusive
C[C@]12CCC(OC(=O)CCC(=O)O)CC1=CCC1C2CC[C@]2(C)C(=O)CCC12 (some centres not stated)	none
C=CCn1c(O)c(C(C)=NCCC(c2ccccc2)c2ccccc2)c(=O)[nH]c1=O	ELG1 repair inh 7.3µM
Cc1nc2cc(C(F)(F)F)ccc2n1C1CCN(Cc2nnnn2Cc2cccs2)CC1	FUS suppressor inconclusive
COc1ccc(NCC(=O)N2CCCC2)cc1Cl	ELG1 repair inh inconclusive
Cc1ccc(Cn2nc(C(=O)Nc3ccc(Br)cc3)cc2C)cc1	ELG1 repair inh inconclusive, TRPV1 ag 108
CC(C)OCCCNC(=O)c1c(N)n(Cc2cccs2)c2nc3ccccc3nc12	ELG1 repair inh 16µM, FUS suppressor inconclusive
C=CCS(=O)(=O)N1CCC(CCOc2ccccc2)(C(=O)OCC)CC1	ELG1 repair inh inconclusive
